# Bioassay records as filed in PubChem BioAssay.
# An excerpt weighted towards active compounds, which were near 1.5% of everything screened.
# HePTP inh: inhibitors of human HePTP phosphatase, primary screen, biochemical, absorbance, leukemia target; Tyrosine-protein phosphatase non-receptor type 7 (Homo sapiens), P35236; recombinant HePTP phosphatase activity, OD absorbance; inhibition, % at 20 µM; 110,000 tested, 0.64% active; in the data active means inhibition above about 50%; inconclusive means no clear call, values can overlap the other calls
# TNAP act mid DEA: human TNAP enzyme activators, primary screen, biochemical, luminescent, intermediate phosphate acceptor level; Alkaline phosphatase, tissue-nonspecific isozyme (Homo sapiens), P05186; purified TNAP, CDP-star luminescence, 100 mM DEA, 30 min; active compounds read high; scale: 0 levamisole-inhibited, 1 vehicle-only enzyme; activation factor at 20 µM; 64,000 tested, under 10 active; AID 813, 2007;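 active means activation factor of at least 2 at 20 µM, relative to controls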
# Target sequence (P05186 whole entry, looked up): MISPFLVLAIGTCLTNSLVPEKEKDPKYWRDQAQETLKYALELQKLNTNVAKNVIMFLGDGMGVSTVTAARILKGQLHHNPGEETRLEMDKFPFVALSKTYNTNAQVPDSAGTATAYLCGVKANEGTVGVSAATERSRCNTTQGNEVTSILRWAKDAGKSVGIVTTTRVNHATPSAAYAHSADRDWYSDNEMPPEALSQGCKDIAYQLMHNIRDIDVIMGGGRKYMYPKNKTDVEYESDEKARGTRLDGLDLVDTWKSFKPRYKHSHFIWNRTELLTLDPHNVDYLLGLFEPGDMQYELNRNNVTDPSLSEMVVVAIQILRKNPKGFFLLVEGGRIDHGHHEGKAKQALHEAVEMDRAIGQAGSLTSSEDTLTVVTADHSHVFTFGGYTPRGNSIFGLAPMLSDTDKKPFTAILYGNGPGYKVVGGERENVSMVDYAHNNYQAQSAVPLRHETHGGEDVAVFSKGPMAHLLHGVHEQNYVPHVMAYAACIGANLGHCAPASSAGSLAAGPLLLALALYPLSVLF
# PLAP activator: PLAP enzyme activators, biochemical, luminescence, HTS. Alkaline phosphatase, placental type (Homo sapiens), P05187. purified PLAP enzyme, luminescent substrate read-out; active compounds read high. activation fold at 20 µM. 96,000 tested, 1.2% active. AID 696, 2007; in the data active means activation fold above about 2
# Cdc25B inh: inhibitors of Cdc25B phosphatase catalytic domain, primary screen, biochemical, OMFP fluorescence. AID 368, 2006. recombinant Cdc25B, OMFP fluorescence Ex485/Em525. inhibition, %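 (compounds tested at 10 µM final in the well)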. 65,000 tested, 0.1% active; in the data active means inhibition above about 50%
# MKP-1 inh: MKP-1 phosphatase inhibitors, primary screen, biochemical, in vitro; inhibition, %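 (compounds tested at a single concentration somewhere between 10 and 100 µM)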; AID 374, 2006; 65,000 tested, 0.15% active; Dual specificity protein phosphatase 1 (Homo sapiens), P28562; recombinant MKP-1, OMFP hydrolysis fluorescence;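 active means inhibition above about 50%, limit read from the data; inconclusive means inhibition over screen mean plus 3 SD, below that limit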
# Hsp90 block: tumor Hsp90 inhibitors, primary screen, cell lysate, fluorescence polarization, NCI-N417 lysate; Heat shock protein HSP 90-alpha (Homo sapiens), P07900; Cy3B-geldanamycin FP displacement; inhibition, % at 30 µM; 64,000 tested, 0.35% active;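 active means inhibition above 50%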
# Numbers stand for hits; i = inactive; ? = inconclusive; nt = no result given; ! = not active in a repeat.
SMILES,HePTP inh,TNAP act mid DEA,PLAP activator,Cdc25B inh,MKP-1 inh,Hsp90 block
O=C1/C(=C/c2ccc(-c3ccc([N+](=O)[O-])cc3)o2)SC(=S)N1Cc1ccco1,63.6,nt,nt,nt,nt,nt
Cc1ccc(-c2cc(NC(=O)CSc3n[nH]c(N)n3)n(-c3ccccc3)n2)cc1,nt,nt,2.3,nt,nt,nt
O=C(O)c1cc(-c2ccc(/C=C3/Sc4ccccc4C3=O)o2)ccc1O,102,nt,nt,nt,nt,nt
Cc1c(Cl)cccc1N=C1NC(=O)/C(=C/c2ccc(-c3ccccc3C(=O)O)o2)S1,98,nt,nt,nt,nt,nt
O=C(/C=C/c1ccccc1)NC(c1ccccc1)c1ccccc1,i,nt,nt,nt,nt,nt
CCC(CO)n1c(SCc2cc(=O)oc3cc(C)ccc23)nc2ccccc2c1=O (centres undefined),nt,nt,2.7,nt,nt,nt
OCCN1CCN(Cc2cc(Cl)c3cccnc3c2O)CC1,nt,nt,2.2,nt,nt,nt
O=C1CC(CC(=C2C(=O)CCCC2=O)N2CCCC2)CC(=O)N1,i,nt,nt,nt,nt,nt
CC(=O)Nc1cc(-c2ccc(Cl)cc2)nn1-c1ccccc1,i,nt,nt,nt,nt,nt
O=C1C(=O)N(Cc2cccnc2)C(c2ccccc2)/C1=C(\O)c1ccccc1 (centres undefined),i,nt,nt,nt,nt,nt
NC(=O)COc1ccc(/C=c2/sc3n(c2=O)CCCN=3)cc1,i,nt,nt,nt,nt,nt
COC(=O)C1=NNC2C(=O)N(c3cccc(C)c3C)C(=O)C12 (centres undefined),i,nt,nt,nt,nt,nt
CCCCN(CC)CCNC(=O)C1c2cc(OC)c(OC)cc2C(=O)N2CCc3ccccc3C12 (centres undefined),i,i,2,i,i,i
COC(=O)c1ccc(NC(=O)Cn2nc(C)c3ccccc3c2=O)cc1,69,nt,nt,nt,nt,nt
Cc1onc(-c2ccccc2)c1C(=O)Nc1ccc([N+](=O)[O-])cc1Br,104,nt,nt,nt,nt,nt
COc1cccc(/C=N/NC(=O)c2c(-c3ccccc3)noc2C)c1O,nt,nt,2.2,nt,nt,nt
CCOc1ccc(-c2cc(C)n3nc(C(=O)Nc4ccc(C(C)=O)cc4)cc3n2)cc1,94.0,nt,nt,nt,nt,nt
COc1ccc(/C=C(/NC(=O)c2ccco2)C(=O)Nc2ccc3ccccc3c2)cc1,i,nt,nt,nt,nt,nt
CCOC(=O)C(CC)n1cnc2sc3c(c2c1=O)CCC3 (centres undefined),i,i,i,84,i,i
CCN1CCN(C(=O)C2c3cc(OC)c(OC)cc3C(=O)N3CCc4ccccc4C23)CC1 (centres undefined),i,i,i,i,i,i
COc1ccccc1C=C1C(=O)NC(=S)N(c2ccccc2F)C1=O,i,nt,nt,nt,nt,nt
CN(C)c1ccc(C(O)C(C)(O)c2nc3ccccc3n2C)cc1 (centres undefined),i,nt,nt,nt,nt,nt
Cc1ccc(C2CC2c2n[nH]c(=S)n2-c2ccc(C)cc2)cc1 (centres undefined),nt,nt,2.1,nt,nt,nt
N=C1C(c2nc3ccccc3[nH]2)=C(O)CN1c1ccc(CC(=O)O)cc1,nt,nt,2.6,nt,nt,nt
Clc1cnc(N/N=C/c2cccs2)c(Cl)c1,nt,nt,i,nt,nt,nt
SMILES,HePTP inh,TNAP act mid DEA,PLAP activator,Cdc25B inh,MKP-1 inh,Hsp90 block
COc1ccc(/C=C2\SC(=S)N(NC(=O)c3ccccc3Cl)C2=O)cc1,i,nt,nt,nt,nt,nt
Oc1c(CN2CCN(c3ccccn3)CC2)cc(Cl)c2cccnc12,i,i,i,i,i,i
CC1(C)Cc2c(sc(NC(=O)C3(c4ccccc4)CCCC3)c2C#N)CO1,106,nt,nt,nt,nt,nt
CCCCOc1ccccc1C1Nc2ccccc2NC2=C1C(=O)CC(c1ccccc1)C2 (centres undefined),i,nt,nt,nt,nt,nt
C/C(N)=C(/C#N)C(=O)COC(=O)c1ccncc1,i,i,2.3,i,i,i
O=[N+]([O-])c1cccc2c1NC(c1ccc(Cl)cc1)C1CC=CC21 (centres undefined),104.3,nt,nt,nt,nt,nt
O=C(c1ccc(Br)s1)N1CCN(C/C=C/c2ccccc2)CC1,nt,nt,2,nt,nt,nt
O=C(O)CCCN1C(=O)/C(=C\c2ccc(-c3ccc(Br)cc3)o2)SC1=S,94.3,nt,nt,nt,nt,nt
O=C(Oc1ccc(Cl)c2cccnc12)N1CCOCC1,i,i,i,i,i,i
CC(C)(C)c1nn(-c2ccccc2)c2[nH]c(=O)c(CNc3ccc4c(c3)OCCO4)cc12,nt,nt,i,nt,nt,nt
CCOc1ccc(C(=O)Nc2cccc(S(N)(=O)=O)c2)cc1Br,102.7,nt,nt,nt,nt,nt
CCCc1[nH]n(-c2nc3ccccc3s2)c(=O)c1C=NCC(C)C,nt,nt,2.1,nt,nt,nt
Cc1ccc(-c2nc3ncccc3o2)cc1NC(=O)c1ccc(Br)o1,i,nt,nt,nt,nt,nt
Cc1cccc(NC(=O)C2CC(=O)N(c3ccccc3)C2)c1 (centres undefined),i,nt,nt,nt,nt,nt
CCOc1ccc(NC(=O)CNC(=O)c2ccc(OC)c(OC)c2)cc1,i,i,i,i,i,i
